Screens (PubChem BioAssay)
In the library only some 11% were active in any assay of this set; here they are far more common.
HCV inhibitor: blocks hepatitis C virus. Potency, µM (series often up to 41.8 µM), most hits filed as inhibitors. 340,000 tested, 3.4% active. AID 651820. Huh7.5.1 HCVcc-Cre infection, luciferase reporter, 44 h
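1,000 cells/well; 4 h culture; + compound; + HCVcc-Cre (~0.5 moi); 44 h; luciferase substrate, RT 15 min; read 15 sec.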
Pf growth 96h: inhibits malaria parasite growth, 96 h; P. falciparum luciferase reporter growth, 96 h; Potency, µM (highest dose often 28.7 µM), usual class: inhibitors; 320,000 tested, 6.9% active; AID 504834
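Compounds incubated with erythrocytes infected by luciferase-expressing P. falciparum (2% hematocrit, 0.05% parasitemia final) for 96 hours, 37 C in 5% CO2. Growth inhibition scored as decreased luciferase luminescence.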
AMA1-RON2 inh: disrupts binding of P. falciparum AMA1 to RON2. 360,000 tested, 0.2% active. Potency, µM (series often up to 58.2 µM), actives largely listed as inhibitors. AlphaScreen AMA1-biotinylated RON2 peptide binding; note: nearly all actives have a fitted effect of over 45% in size
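AMA1 (3D7) with his tag at 25 nM final met compounds first, then biotinylated RON2 peptide at 25 nM; detection used donor plus acceptor beads, 10 µg/mL apiece, read by AlphaScreen after 30 min at room temperature.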
Pf growth 48h: P. falciparum growth inhibition at 48 hours (one generation) | P. falciparum luciferase growth in erythrocytes, 48 h | Potency, µM (doses to about 28.7 µM), usual class: inhibitors | AID 504832 | 310,000 tested, 5.9% active
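Here the parasites carry a stable luciferase gene and grow inside erythrocytes in Albumax-based RPMI medium with compound for one erythrocytic cycle. Activity is scored as loss of luminescent signal.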
A number is an active result; . = inactive; ? = inconclusive; / = no result shown; [ ] = dose if it differs, or a comment. Calls come from the whole dose curve; as a rule, active = well fitted curve in the direction sought with a large enough effect; inconclusive = small, poorly fitted or top-dose-only effect, or another doubt; inactive = no such curve, though single readings can be large; an effect the other way counts as inactive or inconclusive.

SMILES	HCV inhibitor	Pf growth 96h	AMA1-RON2 inh	Pf growth 48h
O=C1CSC(c2cccnc2)N1Cc1ccc(Cl)cc1 (stereo unspecified)	.	.	.	.
COc1cc(/C=C2\C(=N)N3N=C(S(C)(=O)=O)SC3=NC2=O)ccc1OC(=O)c1cccs1	.	.	.	?
COc1ccccc1N1CCN(C(c2cccs2)c2nnnn2C2CCCC2)CC1 (stereo unspecified)	?	.	.	13µM
Cc1c(O)c(CN2CCCC2)cc2c1oc(=O)c1ccccc12	?	.	.	1.5µM
COc1ccc(NC(=O)CN2CCc3ccccc3C2)cc1OC	.	.	.	?
O=C(Nc1nc(-c2ccccc2)cs1)c1ccc(N2CCOCC2)c([N+](=O)[O-])c1	3.5µM	.	?	?
CC1CCN(c2nc(-c3cccnc3)nc3scc(-c4ccccc4)c23)CC1	22µM	?	.	.
CCN(C(=O)CCN1C(=O)S/C(=C\c2ccccc2)C1=O)C1CCS(=O)(=O)C1 (stereo unspecified)	.	?	.	.
Cc1cc(C)c2[nH]c(=O)c(C(c3nnnn3Cc3ccc4c(c3)OCO4)N3CCCCC3)cc2c1 (stereo unspecified)	.	.	.	.
O=C(CSc1nnc2c(n1)[nH]c1ccccc12)Nc1cccc(S(=O)(=O)N2CCOCC2)c1	?	14.7µM	.	?
C[C@@]12CCC=C[C@H]1[C@H](c1ccc3ccccc3c1Br)N(Cc1ccccc1)C2=O	?	10µM	.	9.3µM
c1cc(N2CCCC2)ccc1C(c1nnnn1C1CCCCC1)N1CCOCC1 (stereo unspecified)	?	.	.	.
O=C(CSc1nnc(-c2ccc(F)cc2)o1)Nc1ccc(S(=O)(=O)N2CCCC2)cc1	.	.	.	?
CCN(CC)S(=O)(=O)c1cc(NC(=O)CNc2cccc(S(=O)(=O)N3CCCC3)c2)ccc1C	0.562µM	?	.	11.7µM
Cc1cccc(N=N/C(=C\O)C(=O)c2ccc(Br)cc2)c1	10µM	.	.	.
CCn1c(SCCN2CCOCC2)nc2c1c(=O)n(C)c(=O)n2C	.	?	.	.
COc1cc(/C=N/NC(=O)CSc2nc3ccccc3n2C)cc(OC)c1OC	.	?	.	.
CCCCN1C(=O)C(CC(=O)NC2CCCCC2)CC(C(=O)N(C)C)=C1C (stereo unspecified)	/	/	.	/
C=CCNC(=O)C1CCN(S(=O)(=O)c2ccc(Br)cc2)CC1	.	/	.	10µM
CCOc1cc(/C=C2\SC(=N)N(c3nonc3N)C2=O)ccc1OCCN1CCOCC1	.	?	.	1.31µM
COc1ccc(C(=O)N(CC2CCCO2)C(C(=O)NC2CCCC2)c2ccc(Cl)cc2)cc1OC (stereo unspecified)	.	6.6µM	.	12µM
CCN(CC)CCN(C(=O)c1ccc2c(c1)CCCC2)c1nc2ccc(F)cc2s1	?	?	.	?
CNC(=S)NN=C(C)CCCC(C)=NNC(=S)NC	?	/	.	/
COc1ccc(-c2csc3nc[nH]c(=O)c23)cc1	.	.	.	.
CCCOC(=O)C1=C(C)NC2=C(C(=O)CCC2)C1c1cccc(OC)c1OC (stereo unspecified)	.	8.3µM	.	.
SMILES	HCV inhibitor	Pf growth 96h	AMA1-RON2 inh	Pf growth 48h
COc1ccc(NC(=S)N/N=C/c2cccn2Cc2ccc(F)cc2Cl)cc1	?	?	.	3.7µM
COc1ccc(CC(C)N2CCN(c3cccc(C(F)(F)F)c3)CC2)cc1OC (stereo unspecified)	11µM	?	.	/
CC(C)(C)n1cccc1/C=C1\C(=O)NC(=O)N(c2ccccc2)C1=O	.	10.4µM	.	.
Cc1ccc(NC(=O)C2CCCN(S(=O)(=O)c3c(C)noc3C)C2)cc1F (stereo unspecified)	.	2.3µM	.	?
COc1ccc(C(CNC(=O)c2oc3ccc(F)cc3c2C)N2CCCCC2)cc1 (stereo unspecified)	11µM	.	.	?
Cc1ccc(NC(=O)C2(C)CCN2CCc2ccccc2)cc1 (stereo unspecified)	/	/	.	/
COc1ccc(S(=O)(=O)N2CCCCCC2)cc1C(=O)NCc1ccc(C)cc1	.	12µM	.	15µM
CN(Cc1ccccc1)C(=O)c1cccc(NC(=O)Cc2ccc(NC(=O)C3CCCN(C(=O)CCc4ccccc4)C3)cc2)c1 (stereo unspecified)	.[8.37 µM]	/	.	/
CN(c1ccc(C(=O)NCCSCc2c(F)cccc2Cl)cc1)S(C)(=O)=O	?	.	.	.
CC(=O)c1c(C)[nH]c(C(=O)OCc2csc(CC(=O)Nc3ccccc3C)n2)c1C	4.47µM	/	.	/
